Assay outcomes from PubChem BioAssay.
Most compounds without a hit are left out; they make up all but 5.2% or so of the library.
Calb biofilm kill = kills Candida albicans biofilms; 85,000 compounds, 0.14% hits; inhibition, % at 6 µM; C. albicans biofilm + clotrimazole, Alamar Blue;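 active = inhibition above 20%; inactive = inhibition below 20%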;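 also: preformed 24 hr biofilms exposed to compound for 48 hr; 0% = biofilm without compound and 100% = blank killed by clotrimazole plus chlorhexidine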
PostGolgi ctrl = growth of the yeast control strain, post-Golgi counter-screen; efflux-deficient yeast background strain, growth absorbance A615, 16 h; inhibition, % at 10 µM; 98,000 compounds, 5% hits
PostGolgi yeast = growth inhibition of a yeast mutant, post-Golgi transport screen | 98,000 compounds, 0.9% hits | post-Golgi transport phenotypic cell assay | inhibition, % at 10 µM;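 also: yeast cells grown in 1536-well plates; yeast grown about 18 h at 30C before absorbance read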
EphB4 antag = blocks human EphB4 binding to ephrin-B2 | P54760 | EphB4 LBD / TNYL-RAW-Alexa532 peptide, fluorescence polarization | inhibition, % at 7 µM | 97,000 compounds, 0.15% hits | AID 720;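 active = inhibition above the screen-wide mean inhibition plus 3 SD, cut at about 15% in these data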;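 also: 0% = DMSO wells and 100% = excess unlabeled TNYL-RAW peptide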
Target sequence (P54760 whole entry, looked up, the tested form may be a part): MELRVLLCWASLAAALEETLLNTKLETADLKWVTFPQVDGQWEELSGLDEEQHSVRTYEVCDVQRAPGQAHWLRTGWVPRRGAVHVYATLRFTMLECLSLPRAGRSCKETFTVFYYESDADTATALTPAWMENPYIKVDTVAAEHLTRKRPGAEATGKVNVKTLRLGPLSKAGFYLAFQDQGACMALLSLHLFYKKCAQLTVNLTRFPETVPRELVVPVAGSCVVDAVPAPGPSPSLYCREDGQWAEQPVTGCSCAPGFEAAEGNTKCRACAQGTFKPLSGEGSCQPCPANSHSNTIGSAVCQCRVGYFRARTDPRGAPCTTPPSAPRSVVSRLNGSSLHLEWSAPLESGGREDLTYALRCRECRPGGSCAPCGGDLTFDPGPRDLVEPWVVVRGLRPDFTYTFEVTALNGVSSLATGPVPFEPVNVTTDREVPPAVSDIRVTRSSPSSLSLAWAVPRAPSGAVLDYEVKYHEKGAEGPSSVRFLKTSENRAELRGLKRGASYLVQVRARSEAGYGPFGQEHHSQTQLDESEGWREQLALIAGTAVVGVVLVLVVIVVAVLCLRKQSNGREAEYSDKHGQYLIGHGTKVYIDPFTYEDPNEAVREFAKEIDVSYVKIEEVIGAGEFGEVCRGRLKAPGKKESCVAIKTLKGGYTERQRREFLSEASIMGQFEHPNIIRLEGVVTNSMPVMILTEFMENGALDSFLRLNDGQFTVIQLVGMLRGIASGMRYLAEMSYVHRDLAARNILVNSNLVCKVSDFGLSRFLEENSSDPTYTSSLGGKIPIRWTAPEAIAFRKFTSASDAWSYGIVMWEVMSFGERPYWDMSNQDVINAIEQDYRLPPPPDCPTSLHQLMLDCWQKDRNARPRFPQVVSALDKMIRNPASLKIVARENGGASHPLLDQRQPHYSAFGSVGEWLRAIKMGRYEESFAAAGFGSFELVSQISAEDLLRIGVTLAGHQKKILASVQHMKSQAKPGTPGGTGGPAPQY
Numbers without * were called inactive; . = no result given. Rule as the data show it, unless noted: active = inhibition above about 30%; inactive = the rest.

SMILES | Calb biofilm kill | PostGolgi ctrl | PostGolgi yeast | EphB4 antag
COc1cccc(-c2nc(NC(C)(C)C)c3ccccc3n2)c1O | 7.3 | 28.4 | -3.8 | 2.4
Cc1nn2c(c1-c1ccccc1)NC1=C(C(=O)CCC1)C2c1cccnc1 (stereo not drawn) | 7.1 | . | . | .
COc1ccc(S(=O)(=O)NCCOc2ccccc2)cc1OC | 4.4 | 33.1* | -6.9 | -3.6
CCOC(=O)c1ccccc1NS(=O)(=O)c1ccccc1 | 1.7 | 36.5* | -2.9 | 5.8
Clc1ccc2[nH]c(-c3ccccc3)cc2c1 | . | 42.4* | -5.9 | -11.3
CCC(CC)C(=O)Nc1ccc(Cl)c(Cl)c1 | 2.5 | 7.5 | 17.1 | -1.6
O=C(CC(c1ccccc1)c1ccccc1)OCn1nnc2ccccc2c1=O | . | 27.0 | 5.1 | -1.0
CC(C)(C)C1CCC(OCC(O)CN2CCN(c3ccccc3)CC2)CC1 (stereo not drawn) | 4.0 | 96.2* | 104.3* | -7.8
CCC1(C)N=c2c(c(=O)n(C)c(=O)n2C)=NO1 (stereo not drawn) | . | -3.5 | -1.1 | 6.8
CCOC(=O)N1CCC(Nc2c(NCCCN(CC)CC)c(=O)c2=O)CC1 | 6.4 | 1.9 | -7.7 | -1.3
CC1Cc2nc(SCC(=O)NCc3ccco3)n(Cc3ccccc3)c(=O)c2S1 (stereo not drawn) | 3.6 | 43.2* | -14.9 | .
CC1=C(C(=O)Nc2cc(C)ccc2C)C(c2cccs2)NC(=S)N1 (stereo not drawn) | . | 1.2 | -3.5 | 4.6
Cc1ccc(C)c(N2CCN(C(=O)c3ccc(CS(=O)(=O)c4ccccc4C)o3)CC2)c1 | 8.1 | 37.7* | 5.3 | -1.4
CCCc1cc(=O)[nH]c(SCC(=O)c2cc(C)n(C(C)COC)c2C)n1 (stereo not drawn) | 7.5 | 48.6* | -2.9 | -0.1
COc1ccc(C2(CNC(=O)/C=C\c3ccco3)CCCC2)cc1OC | . | 6.8 | -7.1 | 3.1
COCCn1c(-c2ccccc2F)n[nH]c1=S | -0.1 | -5.0 | 8.6 | -7.0
CNC(=S)N1N=C(c2ccc(Br)cc2)CC1c1ccc(Br)cc1 (stereo not drawn) | . | 32.6* | -10.6 | 1.4
CC(C)(C)C(=O)N=C1SC2CS(=O)(=O)CC2N1c1ccc2c(c1)OCO2 (stereo not drawn) | 2.0 | 0.7 | -10.4 | -9.5
CC(=O)N1CCc2cc(S(=O)(=O)NCCN3CCC(C)CC3)ccc21 | 4.9 | 2.4 | -0.8 | -0.6
O=C(N/N=C/c1ccc(Sc2nc3ccccc3s2)c([N+](=O)[O-])c1)c1ccccn1 | . | -2.2 | 1.5 | -9.8
CCN(CC)CCn1c2ccccc2c2cnc(N)c(C#N)c21 | 6.6 | 51.5* | 1.6 | -9.1
CNc1nc(C)c(C(=O)c2ccc(Cl)cc2)s1 | . | 17.9 | -4.3 | 2.4
COc1ccc(OC)c(C(c2nnnn2Cc2ccccc2)N2CCN(C)CC2)c1 (stereo not drawn) | 3.3 | 36.5* | 6.0 | -6.9
CCOC(=O)c1c(-c2ccccc2)nc2ccc(C)cn12 | . | 31.3* | -36.2 | -3.8
COc1ccc(Cl)cc1C(=O)CSc1nnnn1C1CCCC1 | 6.0 | 34.6* | 20.3 | 0.4
SMILES | Calb biofilm kill | PostGolgi ctrl | PostGolgi yeast | EphB4 antag
Cc1cc(C)n(-c2nc(NCCC(C)C)c3c4c(sc3n2)COC(C)(C)C4)n1 | -1.4 | 32.6* | -5.1 | 4.1
CCOc1cc(C)cc2oc(=O)cc(-c3ccccc3)c12 | 0.8 | 32.2* | 21.3 | -0.9
COc1ccc(C2C3=C(CCCC3=O)Nc3nc(-c4cc(OC)c(OC)c(OC)c4)nn32)cc1OC (stereo not drawn) | -0.5 | 1.1 | 32.6* | -0.8
CCCCN(CC)CCNc1c(NC2CCN(C(=O)OCC)CC2)c(=O)c1=O | -0.8 | 35.8* | -3.7 | -7.3
O=C(Nc1nc2ccccc2s1)C1CC(=O)N(c2ccc(Cl)cc2)C1 (stereo not drawn) | 3.5 | 39.9* | 14.3 | 1.0
c1csc(-c2nc3nc4ccccc4nc3n2Cc2ccc3c(c2)OCO3)c1 | 4.6 | 43.5* | -6.2 | 5.2
O=C(N1CCOCC1)C1(c2ccccc2)CCCCC1 | . | 41.9* | -9.8 | -0.6
O=C(NCCCN1CCCC1=O)c1ccccc1NS(=O)(=O)c1ccc(Br)cc1 | 5.8 | 1.2 | 8.8 | -2.1
Cc1sc2ncn(CC(=O)OC(C)C)c(=O)c2c1C | . | 8.5 | 1.9 | 1.6
O=C(NCC1CCCO1)c1ccc(CS(=O)(=O)c2ccc(Cl)cc2)o1 (stereo not drawn) | 8.6 | 1.1 | 20.6 | 3.4
O=C(Nc1cc(Cl)cc(Cl)c1)c1cccc(OC(F)F)c1 | . | 33.3* | 59.4* | 1.4
COc1cnc(-c2ccccn2)nc1Sc1ccc(Cl)cc1 | . | 34.6* | 3.2 | -1.9
O=C(c1cccc(S(=O)(=O)N2CCCCC2)c1)N1CCCCC1 | -4.1 | 37.8* | 13.0 | 1.6
CCS(=O)(=O)CCSc1nc2ccccc2o1 | . | 12.6 | -8.6 | 1.5
O=C(O)Cn1c(SCCOc2ccccc2F)nc2ccccc21 | . | -0.6 | 31.2* | -2.5
Cn1c(=O)c2c(nc(CN3CCN(C(=O)c4ccco4)CC3)n2CCCc2ccccc2)n(C)c1=O | 13.3 | 31.9* | -2.7 | 3.0
O=C(c1cccc(-c2nnc(-c3ccccc3)o2)c1)N1CCCCC1 | 4.8 | 31.2* | 6.6 | -2.3
COc1ccc(OCC(O)Cn2c(Nc3cccc(C)c3)nc3c2c(=O)n(C)c(=O)n3C)cc1 (stereo not drawn) | -3.2 | . | . | .
O=[N+]([O-])c1cccnc1N1CCC(c2cc(-c3ccc(Cl)cc3Cl)n[nH]2)CC1 | 6.3 | 58.8* | 2.3 | 0.8
CCOc1ccc(-c2nc(N)ncc2Oc2ccccc2Br)c(O)c1 | 3.4 | 55.5* | 2.6 | -4.1
COC(=O)C1C(=O)c2c([nH]c(C(=O)OCC3CCCO3)c2C)CC1C (stereo not drawn) | 7.4 | -2.5 | -6.9 | .
COc1ccc(NC(=O)CN2CCN(Cc3ccc4c(c3)OCO4)CC2)cc1OC | . | 0.6 | 10.3 | 4.8
O=C(c1ccc(S(=O)(=O)N2CCC(c3nc4ccccc4s3)CC2)cc1)N1CCCCC1 | 7.2 | . | . | 3.1
O=C(c1ccc(F)cc1)N1CCCCC(Sc2nnnn2-c2ccccc2)C1=O (stereo not drawn) | 9.2 | 45.5* | 5.4 | 4.8
O=C(CSc1ccc(Cl)cc1)N1CCC(c2nc3ccccc3s2)CC1 | . | 41.1* | 3.5 | 8.7
SMILES | Calb biofilm kill | PostGolgi ctrl | PostGolgi yeast | EphB4 antag
CC(C)(C)NC(=O)C(c1ccco1)N(C(=O)Cn1nnc(-c2ccc(F)cc2)n1)c1cccc(F)c1 (stereo not drawn) | 4.6 | 35.9* | 1.6 | .
CCOC(=O)c1[nH]c(=O)[nH]c1COC(=O)c1cc2ccccc2o1 | . | 11.7 | 4.0 | 5.7
O=C(N1CCCCC1)C1(c2ccccc2)CCOCC1 | 9.0 | 12.1 | -1.3 | 6.0
Cc1ccc(N(C(=O)Cc2c[nH]c3ccccc23)C(C(=O)NC2CCCCC2)c2ccco2)cc1 (stereo not drawn) | . | 20.5 | 5.0 | 4.7
O=C1CC(c2ccc3c(c2)OCO3)CN1 (stereo not drawn) | 6.0 | -4.3 | 17.1 | -0.2
CCOC(=O)C(NS(=O)(=O)c1ccc(Br)cc1)C(C)C (stereo not drawn) | . | 9.3 | 8.5 | -7.0
Cc1ccc(C)c(-n2c(C)cc(/C=N/NC(=O)c3c(C)nc4cc(C)ccn34)c2C)c1 | 0.8 | . | . | 0.6
Cc1cccc(OCC(=O)NC(=S)Nc2ccc(S(=O)(=O)NC3CCCCC3)cc2)c1 | . | 14.5 | -1.8 | 2.3
CCC(C)(C)C1CCC(=NNC(=O)c2ccoc2C)CC1 (stereo not drawn) | . | -3.6 | 8.9 | -1.7
COc1ccc(-c2nnc3c4ccccc4c(C)nn23)cc1 | 3.6 | 43.8* | 0.8 | 0.1
CCC(=O)Nc1cccc(-c2nnc(-c3cccc(NC(=O)CC)c3)o2)c1 | 2.7 | 9.3 | -2.0 | -0.9
O=C(CSc1nnc(-c2ccccn2)n1Cc1ccco1)c1ccc(Cl)cc1 | 2.1 | 20.3 | 9.4 | 6.1
O=C(O)c1cccc2c1C(=O)N(Cc1ccncc1)C2 | -3.1 | 34.8* | -11.7 | 1.1
Cc1ccc2cc(C(=O)O)c(C)nc2c1 | 5.2 | -18.9 | 20.6 | 3.0
